# Test results taken from the supplement of paper PMC10849652.
# About 8,800 targets were measured; listed, in parts, are those with a hit and a random draw of the rest. About 0.5% of all pairs of compound and target were hits. A number with no mark means an inactive call.
# Key:
# Test in all cases: log2 fold change, soluble protein after heating vs DMSO (PISA); higher = thermal stabilisation; K562 lysate, 10 uM; active = over 0.2 and 3.5 SD of the protein, either way, in both replicates (recomputed)
# erlotinib = compound: C#Cc1cccc(Nc2ncnc3cc(OCCOC)c(OCCOC)cc23)c1 [erlotinib]
# In short: (§1)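 The values are log-two fold changes in thermal stability compared with solvent controls and come from duplicates. They were obtained by TMTpro 16plex LC-MS/MS, with channel sums equalised, on the supernatant after 21,000xg for 90 min. That supernatant came from crude K562 extract at 1 mg/mL protein treated with 10 μM compound for 30 min, heated for 3 min across 48°C-58°C, pooled and brought to 0.5% NP-40 at 4°C.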
# [1] = compound: C/C(=N\NC(=O)C1=CC(=CC=C1)S(=O)(=O)N2CCOCC2)/C3=C(C=CC(=C3)Cl)O
# In short: as §1
# [2] = compound: C1=CC(=CC=C1C2=NC3=C(N2)C=C(C=C3)C(=O)N)OC4=CC=C(C=C4)Cl
# In short: as §1
# [3] = compound: C1=CC2=C(C=CC(=C2)/C=C\3/C(=O)NC(=NCC4=CC=CS4)S3)N=C1
# In short: as §1
# [4] = compound: C1=CC=C(C=C1)C2=NC(=C(N2)C3=CC=NC=C3)C4=CC(=C(C=C4)Cl)O
# In short: as §1
# [5] = compound: C1=CC=C2C(=C1)C3=NNC4=CC=CC(=C43)C2=O
# In short: as §1
# [6] = compound: C1CCN(C1)C(=O)NC2=CC=CC(=C2)NC3=NC=C(C(=N3)NCCC4=CN=CN4)Br
# In short: as §1
# [7] = compound: C1CN(CCC1(CC2=CC=C(C=C2)Cl)N)C3=NC=NC4=C3C=CN4
# In short: as §1
# IRAK-1-4 Inhibitor I = compound: C1COCCN1CCN2C3=CC=CC=C3N=C2NC(=O)C4=CC(=CC=C4)[N+](=O)[O-] [IRAK-1-4 Inhibitor I]
# In short: as §1
# [8] = compound: C1=CC2=NC=CN=C2C=C1/C=C/3\C(=O)NC(=O)S3
# In short: as §1
# Sequence of UniProt P30304 (P30304 whole entry, looked up): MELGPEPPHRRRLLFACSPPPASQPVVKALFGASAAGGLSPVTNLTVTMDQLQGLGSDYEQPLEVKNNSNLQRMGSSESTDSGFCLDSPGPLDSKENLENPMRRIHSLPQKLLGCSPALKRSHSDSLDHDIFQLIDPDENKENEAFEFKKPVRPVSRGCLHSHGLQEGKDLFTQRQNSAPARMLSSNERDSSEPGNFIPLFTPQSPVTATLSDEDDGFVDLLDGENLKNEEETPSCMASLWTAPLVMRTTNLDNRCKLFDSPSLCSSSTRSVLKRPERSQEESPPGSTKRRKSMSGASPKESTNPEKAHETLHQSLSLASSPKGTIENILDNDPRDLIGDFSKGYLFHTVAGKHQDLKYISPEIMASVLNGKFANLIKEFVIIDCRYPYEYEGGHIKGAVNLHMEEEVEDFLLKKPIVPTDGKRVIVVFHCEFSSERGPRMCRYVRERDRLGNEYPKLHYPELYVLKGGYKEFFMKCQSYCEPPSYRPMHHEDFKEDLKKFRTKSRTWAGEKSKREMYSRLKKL
# Sequence of UniProt Q9BUK0 (Q9BUK0 whole entry, looked up): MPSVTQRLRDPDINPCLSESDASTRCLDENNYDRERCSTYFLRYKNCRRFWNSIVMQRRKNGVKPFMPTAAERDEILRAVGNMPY
# Sequence of UniProt Q6TDU7 (Q6TDU7 whole entry, looked up): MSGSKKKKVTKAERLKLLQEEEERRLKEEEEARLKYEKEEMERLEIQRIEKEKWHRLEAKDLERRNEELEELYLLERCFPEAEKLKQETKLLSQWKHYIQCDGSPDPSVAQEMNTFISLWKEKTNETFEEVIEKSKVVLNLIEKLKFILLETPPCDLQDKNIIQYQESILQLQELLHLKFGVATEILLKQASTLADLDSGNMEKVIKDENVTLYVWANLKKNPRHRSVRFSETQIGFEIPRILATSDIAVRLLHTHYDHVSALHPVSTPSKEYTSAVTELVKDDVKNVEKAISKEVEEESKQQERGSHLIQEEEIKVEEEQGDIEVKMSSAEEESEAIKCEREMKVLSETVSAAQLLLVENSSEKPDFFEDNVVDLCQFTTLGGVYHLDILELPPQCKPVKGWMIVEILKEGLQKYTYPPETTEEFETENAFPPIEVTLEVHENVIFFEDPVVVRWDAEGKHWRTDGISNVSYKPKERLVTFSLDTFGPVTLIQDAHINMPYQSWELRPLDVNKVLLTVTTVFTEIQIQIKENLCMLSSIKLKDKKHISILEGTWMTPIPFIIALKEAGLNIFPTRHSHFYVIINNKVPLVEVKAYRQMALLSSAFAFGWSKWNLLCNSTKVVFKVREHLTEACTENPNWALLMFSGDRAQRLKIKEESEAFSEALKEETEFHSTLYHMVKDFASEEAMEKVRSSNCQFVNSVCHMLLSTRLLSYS
# Sequence of UniProt Q7Z4R8 (Q7Z4R8 whole entry, looked up): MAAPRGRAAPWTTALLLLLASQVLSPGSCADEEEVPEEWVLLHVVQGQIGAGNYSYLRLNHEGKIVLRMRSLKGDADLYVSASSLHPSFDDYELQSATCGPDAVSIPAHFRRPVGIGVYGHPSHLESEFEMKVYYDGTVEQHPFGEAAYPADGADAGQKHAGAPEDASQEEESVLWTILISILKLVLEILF
# Sequence of UniProt Q6ZRI6 (Q6ZRI6 whole entry, looked up): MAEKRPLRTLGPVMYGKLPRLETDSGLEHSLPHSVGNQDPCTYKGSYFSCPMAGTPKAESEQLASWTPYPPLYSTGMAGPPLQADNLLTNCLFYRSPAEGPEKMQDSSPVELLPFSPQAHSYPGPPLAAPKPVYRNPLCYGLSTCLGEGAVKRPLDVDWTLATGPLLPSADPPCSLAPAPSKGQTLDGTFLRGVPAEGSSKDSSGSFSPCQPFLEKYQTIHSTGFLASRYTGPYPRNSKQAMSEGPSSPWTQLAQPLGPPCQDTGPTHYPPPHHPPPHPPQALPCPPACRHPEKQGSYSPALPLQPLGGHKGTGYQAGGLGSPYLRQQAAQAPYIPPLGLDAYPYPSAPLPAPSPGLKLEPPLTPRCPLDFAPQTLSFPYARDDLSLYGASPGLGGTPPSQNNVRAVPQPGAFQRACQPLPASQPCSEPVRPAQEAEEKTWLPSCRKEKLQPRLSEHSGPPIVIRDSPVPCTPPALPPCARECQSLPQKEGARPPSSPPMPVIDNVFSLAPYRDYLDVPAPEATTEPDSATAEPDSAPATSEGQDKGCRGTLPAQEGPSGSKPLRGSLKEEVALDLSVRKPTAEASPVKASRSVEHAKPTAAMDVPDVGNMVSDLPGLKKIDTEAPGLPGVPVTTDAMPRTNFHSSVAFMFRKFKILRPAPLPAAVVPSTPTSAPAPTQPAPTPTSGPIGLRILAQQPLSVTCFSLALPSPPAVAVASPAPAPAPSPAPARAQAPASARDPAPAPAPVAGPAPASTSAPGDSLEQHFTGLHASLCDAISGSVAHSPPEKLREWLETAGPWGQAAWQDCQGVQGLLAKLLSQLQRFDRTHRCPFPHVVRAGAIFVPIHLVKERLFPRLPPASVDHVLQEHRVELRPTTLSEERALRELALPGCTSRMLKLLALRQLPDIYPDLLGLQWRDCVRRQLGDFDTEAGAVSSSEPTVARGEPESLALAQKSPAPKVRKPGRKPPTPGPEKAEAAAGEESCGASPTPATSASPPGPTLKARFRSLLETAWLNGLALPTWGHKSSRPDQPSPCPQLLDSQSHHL
# Sequence of UniProt Q14012 (Q14012 whole entry, looked up): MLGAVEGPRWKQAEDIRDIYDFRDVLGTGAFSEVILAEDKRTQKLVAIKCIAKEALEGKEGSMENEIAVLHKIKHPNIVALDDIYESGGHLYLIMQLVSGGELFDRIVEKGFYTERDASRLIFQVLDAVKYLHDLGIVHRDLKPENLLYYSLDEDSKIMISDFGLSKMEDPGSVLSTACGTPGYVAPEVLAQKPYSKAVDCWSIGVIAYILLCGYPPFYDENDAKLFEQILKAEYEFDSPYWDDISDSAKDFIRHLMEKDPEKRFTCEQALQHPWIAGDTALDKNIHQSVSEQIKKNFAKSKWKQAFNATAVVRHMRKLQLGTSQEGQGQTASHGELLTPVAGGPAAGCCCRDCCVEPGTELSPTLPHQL
# Sequence of UniProt O76039 (O76039 whole entry, looked up): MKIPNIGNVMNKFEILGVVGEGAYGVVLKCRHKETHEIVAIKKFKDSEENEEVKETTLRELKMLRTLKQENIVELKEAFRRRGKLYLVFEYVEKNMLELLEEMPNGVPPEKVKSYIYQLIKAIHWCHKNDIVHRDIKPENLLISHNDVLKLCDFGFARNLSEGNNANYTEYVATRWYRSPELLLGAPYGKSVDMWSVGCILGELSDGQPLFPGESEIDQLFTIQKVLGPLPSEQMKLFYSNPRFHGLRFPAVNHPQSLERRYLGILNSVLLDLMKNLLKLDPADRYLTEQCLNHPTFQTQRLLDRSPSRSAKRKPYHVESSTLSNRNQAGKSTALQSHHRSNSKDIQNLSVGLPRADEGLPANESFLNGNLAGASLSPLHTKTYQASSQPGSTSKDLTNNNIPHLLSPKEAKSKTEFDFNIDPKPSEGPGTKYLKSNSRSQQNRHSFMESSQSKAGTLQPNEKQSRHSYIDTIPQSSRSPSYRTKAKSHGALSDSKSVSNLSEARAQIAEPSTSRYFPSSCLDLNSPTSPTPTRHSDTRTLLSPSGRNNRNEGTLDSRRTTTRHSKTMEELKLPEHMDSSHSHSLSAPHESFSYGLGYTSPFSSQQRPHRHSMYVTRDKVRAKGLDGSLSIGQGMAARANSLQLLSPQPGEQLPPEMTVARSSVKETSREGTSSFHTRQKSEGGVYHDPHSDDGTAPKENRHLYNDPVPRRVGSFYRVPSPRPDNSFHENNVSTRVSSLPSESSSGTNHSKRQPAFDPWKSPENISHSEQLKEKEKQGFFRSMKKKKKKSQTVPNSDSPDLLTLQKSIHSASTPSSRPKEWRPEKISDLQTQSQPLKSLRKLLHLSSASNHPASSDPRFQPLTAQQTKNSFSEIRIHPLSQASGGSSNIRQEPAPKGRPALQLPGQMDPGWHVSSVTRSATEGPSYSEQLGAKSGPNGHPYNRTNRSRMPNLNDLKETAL
# Sequence of UniProt P25440 (P25440 whole entry, looked up): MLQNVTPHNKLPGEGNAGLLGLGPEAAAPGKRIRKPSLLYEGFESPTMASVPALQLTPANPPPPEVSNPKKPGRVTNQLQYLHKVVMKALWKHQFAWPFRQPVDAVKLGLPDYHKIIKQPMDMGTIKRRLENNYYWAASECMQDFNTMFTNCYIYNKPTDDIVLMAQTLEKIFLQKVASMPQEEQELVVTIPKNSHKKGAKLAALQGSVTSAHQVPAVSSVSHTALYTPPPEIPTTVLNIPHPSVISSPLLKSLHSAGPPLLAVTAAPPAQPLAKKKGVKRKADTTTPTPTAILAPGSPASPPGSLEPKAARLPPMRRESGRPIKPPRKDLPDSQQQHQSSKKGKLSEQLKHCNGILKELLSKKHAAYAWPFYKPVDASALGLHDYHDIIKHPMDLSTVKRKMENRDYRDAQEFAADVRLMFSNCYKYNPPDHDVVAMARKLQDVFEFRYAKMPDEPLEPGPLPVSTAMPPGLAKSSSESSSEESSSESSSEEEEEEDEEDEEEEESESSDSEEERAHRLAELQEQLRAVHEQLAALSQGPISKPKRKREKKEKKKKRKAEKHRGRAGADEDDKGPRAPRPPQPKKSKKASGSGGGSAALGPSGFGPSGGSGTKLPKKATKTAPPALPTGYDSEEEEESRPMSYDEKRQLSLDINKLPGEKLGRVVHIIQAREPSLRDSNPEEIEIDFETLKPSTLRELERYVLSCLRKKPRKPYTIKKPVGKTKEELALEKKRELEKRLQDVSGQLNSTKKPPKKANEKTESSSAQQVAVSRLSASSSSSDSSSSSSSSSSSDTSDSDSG
# Sequence of UniProt P55210 (P55210 whole entry, looked up): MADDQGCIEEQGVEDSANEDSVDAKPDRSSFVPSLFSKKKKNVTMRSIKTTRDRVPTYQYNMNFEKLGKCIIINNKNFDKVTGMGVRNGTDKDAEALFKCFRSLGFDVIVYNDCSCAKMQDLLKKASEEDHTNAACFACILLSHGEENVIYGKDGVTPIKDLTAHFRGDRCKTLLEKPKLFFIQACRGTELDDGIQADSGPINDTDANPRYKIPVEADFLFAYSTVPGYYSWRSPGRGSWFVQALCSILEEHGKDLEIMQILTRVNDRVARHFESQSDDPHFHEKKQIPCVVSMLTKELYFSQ
Target,log2 fold change (erlotinib),log2 fold change [1],log2 fold change [2],log2 fold change [3],log2 fold change [4],log2 fold change [5],log2 fold change [6],log2 fold change [7],log2 fold change (IRAK-1-4 Inhibitor I),log2 fold change [8]
CACUL1 (UniProt Q86Y37),0.232,-0.048,0.087,0.044,0.027,0.045,0.042,0.023,0.016,
CCDC22 (UniProt O60826),-0.039,-0.007,0.002,0.02,-0.017,-0.06,0.007,0.03,0.011,-0.03
CAMK2B (UniProt Q13554),0.037,0.086,-0.067,-0.039,-0.069,,0.011,-0.034,0.087,-0.068
CAMK1 (UniProt Q14012),-0.014,-0.145,0.008,0,-0.011,0.135,0,0.016,0.107,0.037
CASP3 (UniProt P42574),-0.002,-0.02,0.044,-0.001,0.02,-0.042,0.011,0.039,-0.007,0.034
C8orf88 (UniProt P0DMB2),-0.006,,-0.185,,-0.003,,,,-0.013,0.028
BBS7 (UniProt Q8IWZ6),-0.095,0.146,-0.014,-0.034,0.057,-0.098,-0.068,0.082,0.022,
CEP57L1 (UniProt Q8IYX8),-0.064,,0.118,,-0.041,,-0.013,0.101,0.35,-0.021
CDC25A (UniProt P30304),0.016,,0.085,,0,,,,0.052,
C3AR1 (UniProt Q16581),,,,,,,,,,0.145
B3GALT6 (UniProt Q96L58),0.074,,-0.04,,-0.028,,,,-0.049,0.022
CDK11A (UniProt Q9UQ88),0.053,,-0.128,,0.027,,,,-0.009,-0.037
CANX (UniProt D6RHJ3),,-0.321,,0.031,,-0.022,,,,
C6orf120 (UniProt Q7Z4R8),0.043,,-0.014,,,,,,,0.008
CASC1 (UniProt Q6TDU7),,,,,-0.03,,,,0.179,1.74 (active)
CHCHD7 isoform 4 (UniProt Q9BUK0),,-0.158,,0.048,0.046,-0.012,0.006,0.072,-0.025,0.014
CHD9 (UniProt Q3L8U1),-0.046,0.169,-0.167,0.191,0.043,-0.059,,,0.016,
CAD (UniProt H7BZB3),0.126,-0.127,-0.28,-0.069,,-0.034,-0.035,-0.007,,
CEP128 (UniProt Q6ZU80),,-0.069,,0,0.236,-0.102,-0.138,-0.015,-0.212,-0.234
ATE1 (UniProt O95260),,,,,,,,,,0.005
C15orf39 (UniProt Q6ZRI6),-0.029,,0.026,,0.052,,0.019,-0.009,0.034,-0.031
"CHD4, A0A2R8Y521",,,,,0.259,,-0.033,0.261,0.178,

Target,log2 fold change (erlotinib),log2 fold change [1],log2 fold change [2],log2 fold change [3],log2 fold change [4],log2 fold change [5],log2 fold change [6],log2 fold change [7],log2 fold change (IRAK-1-4 Inhibitor I),log2 fold change [8]
CAPNS1 (UniProt K7ES78),0.193,-0.23,0.019,-0.275,-0.048,0.047,,,-0.09,
CARHSP1 (UniProt H3BNU9),,,,,,,,,,-0.215
CD80 (UniProt P33681),-0.139,0.041,0.063,-0.013,-0.087,-0.02,0.058,-0.029,0.096,
CDKL5 (UniProt O76039),,-0.216,,-0.08,,0.339,0.423,0.085,,
BICRA (UniProt Q9NZM4),0.204,,0.231,,0.065,,,,0.115,0.12
BAHCC1 (UniProt Q9P281),-0.047,0.026,0.076,-0.126,,-0.009,-0.101,-0.11,,
ATG4D (UniProt Q86TL0),,,,,0.049,,0.047,-0.074,-0.142,0.072
BUD13 (UniProt Q9BRD0),-0.04,,-0.02,,0.054,,-0.046,-0.162,-0.066,0.054
CCDC130 (UniProt P13994),-0.045,,0.28,,-0.224,,-0.152,-0.016,0.025,0.032
CDK2 (UniProt P24941),-0.026,-0.152,0.051,,0.008,0.237,0.135,0.004,0.014,-0.003
CCND3 (UniProt P30281),-0.034,,0.064,,0.106,,-0.228,0.116,0.033,-0.03
CEP295 isoform 3 (UniProt Q9C0D2),-0.063,,-0.02,,-0.092,,0.015,0.111,-0.143,0.051
CDC14A isoform 2 (UniProt Q9UNH5),,,,,0.082,,,,-0.102,
ATPSCKMT (UniProt Q6P4H8),,,,,0.075,,-0.074,-0.006,-0.046,0
CAPNS1 (UniProt U3KPR7),,,,,,,,,,-0.105
C9orf72 (UniProt Q96LT7),-0.043,,0.056,,-0.041,,0.056,-0.068,-0.042,-0.01
"BRAF, A0A2R8Y8E0",,-0.005,,0.001,,0.119,0.067,-0.045,,
C1orf131 isoform 5 (UniProt Q8NDD1),-0.006,-0.094,0.051,-0.058,-0.013,-0.001,-0.062,-0.011,0.067,
BRD2 isoform 2 (UniProt P25440),-0.039,,0.02,0.036,0.109,-0.014,-0.134,-0.114,0.003,0
CASP7 isoform 3 (UniProt P55210),0.104,,0.008,,0.019,,-0.013,0.098,0.241,-0.086
CENPV (UniProt Q7Z7K6),,-0.033,,0.013,-0.193,0.015,-0.037,0.012,0.013,-0.093
BNIP3 (UniProt Q12983),-0.008,,0.036,,0.028,,0.031,0.02,0.057,-0.013
